In PubChem BioAssay (Tox21):
Inconclusive results are not listed. Calls of active or inactive are those of the source. Unless noted, calls come from the whole dose curve; as a rule, active = well fitted curve in the direction sought with a large enough effect in the repeat runs; inconclusive = weak or mixed curves; inactive = no such curve, though single readings can be large; an effect the other way counts as inactive or inconclusive.

Columns and labels:
[1] = qHTS assay to identify small molecule agonists of the vitamin D receptor (VDR) signaling pathway - cell viability counter screen (AID 743224); note: nearly all actives have a fitted effect of over 50% in size
Outline: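 Counter screen for cytotoxicity: VDR-bla cells at 2,000 cells/well, 16 h compound exposure, then CellTiter-Glo luminescence after the beta-lactamase measurement.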

[2] = qHTS assay to identify small molecule antagonists of the vitamin D receptor (VDR) signaling pathway - cell viability counter screen (AID 743225); note: nearly all actives have a fitted effect of over 50% in size
Outline: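 Cytotoxicity counter screen read by CellTiter-Glo luminescence (30 min, room temperature) in the same wells as the VDR-bla antagonist readout. HEK 293T VDR-UAS-bla cells had 16 h at 37C with compound and 3 nM (final) 1-alpha,25-dihydroxyvitamin D3, then 2 h with FRET substrate.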

[3] = qHTS assay to identify small molecule agonists of the NFkB signaling pathway (AID 1159509; active = well fitted curve in the direction sought with a large enough effect in the signal ratio in the repeat runs, not every such curve was filed as active; the % refers to the signal ratio)
Outline: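 Readout: FRET fluorescence, 405 nm excitation, 460/530 nm emission; beta-lactamase expression disrupts FRET. Cells: ME-180 stably carrying NF-kB-driven bla reporter. Compound exposure 5 hr, 37 C, 5% CO2.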

[4] = qHTS assay to identify small molecule agonists of the NFkB signaling pathway - cell viability counter screen (AID 1159515; calls by dose curve; note: nearly all actives have a fitted effect of over 55% in size)
Outline: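 Counter screen run alongside the NFkB-bla agonist assay: ME-180 reporter cells exposed to compounds for 5 hr, then lysed with CellTiter-Glo in the same wells. Luminescence, read after 30 min, reflects viable cells.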

[5] = qHTS assay to identify small molecule agonists of the endoplasmic reticulum stress response signaling pathway (AID 1159516; active = well fitted activation curve with a large enough effect in the signal ratio in the repeat runs, not every such curve was filed as active; the % refers to the signal ratio)
Outline: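 For this screen, HeLa cells stably carrying beta-lactamase under the ER stress response element received test compounds, positive controls or DMSO for 5 hr at 37 C; B/G FRET substrate was then added and dual-wavelength emission recorded.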

[6] = qHTS assay to identify small molecule antagonists of the retinoid-related orphan receptor gamma (ROR-gamma) signaling pathway - cell viability counter screen (AID 1159520); note: nearly all actives have a fitted effect of over 50% in size
Outline: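 Tet-on ROR gamma CHO cells (1,000/well) were plated 4 hr, given compounds in DMSO for 2 hr at 37 C, then induced with 1 uM final doxycycline for 16 hr. Viability was read as ATP by CellTiter-Glo luminescence after 30 min.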

[7] = qHTS assay to identify small molecule agonists of the AP-1 signaling pathway - cell viability counter screen (AID 1159525; calls by dose curve; note: nearly all actives have a fitted effect of over 55% in size)
Outline: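 Each titration point was normalised to DMSO and tetra n-octyl ammonium bromide controls. The read was Cell Titer Glo luminescence after 30 min at RT, following 5 h compound exposure of ME-180 AP-1-bla cells at 37 °C.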

[8] = qHTS assay to identify small molecule agonists of the AP-1 signaling pathway (AID 1159526; calls by dose curve)
[9] = target: Retinoic acid receptor RXR-alpha (Homo sapiens) (UniProt P19793); assay: qHTS assay to identify small molecule agonists of the RXR signaling pathway (AID 1159527; calls by dose curve; note: nearly all actives have a fitted effect of over 35% in size)
Chain of Retinoic acid receptor RXR-alpha (Homo sapiens) (P19793 whole entry, looked up): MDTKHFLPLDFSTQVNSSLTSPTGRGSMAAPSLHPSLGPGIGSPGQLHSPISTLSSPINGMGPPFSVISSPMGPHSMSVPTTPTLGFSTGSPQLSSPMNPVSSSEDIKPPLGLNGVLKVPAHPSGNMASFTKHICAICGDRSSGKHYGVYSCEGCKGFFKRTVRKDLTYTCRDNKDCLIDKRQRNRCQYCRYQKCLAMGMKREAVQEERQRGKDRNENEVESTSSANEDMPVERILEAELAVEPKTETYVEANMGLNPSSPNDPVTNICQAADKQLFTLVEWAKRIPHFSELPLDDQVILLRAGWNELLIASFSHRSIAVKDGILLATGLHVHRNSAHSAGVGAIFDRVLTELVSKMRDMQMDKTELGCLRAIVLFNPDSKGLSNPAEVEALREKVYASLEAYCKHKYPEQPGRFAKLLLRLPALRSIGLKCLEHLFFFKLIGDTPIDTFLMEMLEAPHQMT
Outline: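 Agonist-mode beta-lactamase reporter assay: HEK 293T RXR-alpha-UAS-bla cells treated 16 hr at 37 C with compounds, 9-cis retinoic acid as positive control. LiveBLAzer FRET substrate, 405 nm excitation, 460/530 nm emission.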

[10] = qHTS assay to identify small molecule agonists of the RXR signaling pathway - cell viability counter screen (AID 1159529); note: nearly all actives have a fitted effect of over 50% in size
Outline: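 CellTiter-Glo luminescence gave viability in the wells also read for beta-lactamase. Cells (RXR-alpha-UAS-bla HEK 293T, 2% charcoal-stripped FBS medium) had 5 hr plating, then 16 hr compound exposure at 37 C; tetraoctyl ammonium bromide served as positive control.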

[11] = qHTS assay to identify small molecule antagonists of the retinoid acid receptor (RAR) signaling pathway - cell viability counter screen (AID 1159551); note: nearly all actives have a fitted effect of over 35% in size
Outline: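 Measured by luminescent ATP detection, viability reflects C3RL4 cells treated 6 h at 37 C with test chemicals in the presence of 1 uM (final) retinol.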

[12] = qHTS assay to identify small molecule antagonists of the retinoic acid receptor (RAR) signaling pathway (AID 1159552; note: nearly all actives have a fitted effect of over 50% in size)
Outline: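 Luminescent RARE reporter read-out in C3RL4 cells: 6 hr co-treatment at 37 C of test compounds with retinol at 1 uM final. Cells plated overnight beforehand; luciferase reagent incubated 30 min at room temperature before reading.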

[13] = qHTS assay to identify small molecule agonists of the retinoic acid receptor (RAR) signaling pathway (AID 1159553); details: C3RL4 RARE luciferase reporter, agonist, 6 h; activation: at 73.3 µM (top of the series)
Outline: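 6 hr compound exposure (DMSO vehicle) of overnight-plated C3RL4 RARE-luc cells at 37 C; luminescence quantified after 30 min RT with luciferase reagent.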

[14] = qHTS assay to identify small molecule antagonists of the estrogen related receptor (ERR) signaling pathway from Tox21 library - cell viability counter screen (AID 1224834); note: nearly all actives have a fitted effect of over 30% in size; note: potency is the fitted concentration of half-maximal effect
Outline: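 Seeded ERR cells were rested 6 h at 37 C/5% CO2 before compounds, positive and negative controls or DMSO were added. Incubation continued for 17.5 h, and viability was then quantified by CellTiter-Fluor fluorescence.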

[15] = target: Luciferin 4-monooxygenase (Photinus pyralis) (UniProt P08659); assay: qHTS assay to identify small molecule inhibitors of firefly luciferase (AID 1224835); note: nearly all actives have a fitted effect of over 25% in size
Chain of Luciferin 4-monooxygenase (Photinus pyralis) (P08659 whole entry, looked up): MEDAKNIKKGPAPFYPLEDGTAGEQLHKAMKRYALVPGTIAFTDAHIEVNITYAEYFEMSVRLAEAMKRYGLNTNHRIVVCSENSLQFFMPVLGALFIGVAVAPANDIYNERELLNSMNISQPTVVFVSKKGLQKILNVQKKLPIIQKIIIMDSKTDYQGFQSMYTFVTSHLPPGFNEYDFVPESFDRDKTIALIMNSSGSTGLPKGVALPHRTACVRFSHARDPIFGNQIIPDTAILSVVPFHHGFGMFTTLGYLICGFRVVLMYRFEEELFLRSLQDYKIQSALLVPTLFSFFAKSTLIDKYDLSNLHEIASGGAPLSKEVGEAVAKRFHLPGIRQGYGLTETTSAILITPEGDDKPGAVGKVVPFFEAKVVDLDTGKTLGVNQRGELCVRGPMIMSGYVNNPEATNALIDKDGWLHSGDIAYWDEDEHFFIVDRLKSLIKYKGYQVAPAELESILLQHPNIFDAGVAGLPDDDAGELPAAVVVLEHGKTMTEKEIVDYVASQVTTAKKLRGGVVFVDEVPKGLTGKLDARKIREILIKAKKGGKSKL
Outline: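 Quantitative HTS format; KM concentrations of both substrates. Purified P. pyralis FLuc activity quantified from luminescence images.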

[16] = qHTS assay to identify small molecule agonists of the constitutive androstane receptor (CAR) signaling pathway - cell viability counter screen (AID 1224836); note: nearly all actives have a fitted effect of over 45% in size
Outline: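 Cell viability multiplexed with the CAR agonist screen: CellTiter-Fluor fluorescence after 23 hr at 37 C. HepG2-CYP2B6-hCAR cells got compounds at 15 concentrations with PK11195 at 0.75 uM final.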

[17] = qHTS assay to identify small molecule antagonists of the constitutive androstane receptor (CAR) signaling pathway - cell viability counter screen (AID 1224837); note: nearly all actives have a fitted effect of over 45% in size
Outline: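 To flag cytotoxic false antagonists, HepG2 hCAR/CYP2B6-2.2kb cells were treated 23 hr with 15-concentration compound series and 50 nM CITCO at 37 C/5% CO2; CellTiter-Fluor fluorescence was the measured end point.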

[18] = target: Nuclear receptor ROR-gamma (Homo sapiens) (UniProt P51449); assay: qHTS assay to identify small molecule antagonists of the retinoid-related orphan receptor gamma (ROR-gamma) signaling pathway (AID 1159521)
Outline: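 Antagonist read-out: drop in luminescence (ONE-Glo) from an RORE-LUC reporter in CHO cells with doxycycline-inducible ROR-gamma; 2 hr compound pretreatment, 1 uM doxycycline, 16 hr incubation at 37 C.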

[19] = target: Nuclear receptor subfamily 1 group I member 3 (Homo sapiens) (UniProt Q14994); assay: qHTS assay to identify small molecule antagonists of the constitutive androstane receptor (CAR) signaling pathway (AID 1224838);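 note: HepG2 cells stably expressing hCAR with CYP2B6 luciferase reporter stimulated by CITCO; nearly all actives have a fitted effect of over 40% in size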
Chain of Nuclear receptor subfamily 1 group I member 3 (Homo sapiens) (Q14994 whole entry, looked up): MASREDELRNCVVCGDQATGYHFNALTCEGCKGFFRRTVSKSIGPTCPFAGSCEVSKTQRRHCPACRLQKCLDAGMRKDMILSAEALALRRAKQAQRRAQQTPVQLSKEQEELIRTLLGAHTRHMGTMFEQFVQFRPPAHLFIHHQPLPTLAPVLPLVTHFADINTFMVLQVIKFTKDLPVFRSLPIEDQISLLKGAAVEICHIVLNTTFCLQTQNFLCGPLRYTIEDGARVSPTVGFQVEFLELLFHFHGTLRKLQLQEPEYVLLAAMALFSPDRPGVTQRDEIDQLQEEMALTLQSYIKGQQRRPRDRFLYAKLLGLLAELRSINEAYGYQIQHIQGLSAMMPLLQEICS
Outline: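 Human hepatoma HepG2 cells expressing hCAR and a CYP2B6 promoter (2.2 kb) luciferase construct; compound titration (15 points) with 50 nM CITCO final, 24 h at 37 C/5% CO2; luminescence via ONE-Glo after 30 min at room temperature.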

[20] = qHTS assay to identify small molecule agonists of the endoplasmic reticulum stress response signaling pathway - cell viability counter screen (AID 1159517; calls by dose curve; note: nearly all actives have a fitted effect of over 50% in size)
Outline: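 Cytotoxicity of test compounds toward ESRE-bla HeLa cells was assessed after 5 hr exposure. The luminescent CellTiter-Glo signal was measured 30 min after reagent addition.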

Measured: Potency

Nc1cc(C(=O)O)ccc1Cl
not listed: [18] | [19] | [20]
inactive: all other assays above

CCCCCCCCCOCC1CO1 (stereo not given)
not listed: [14] | [15] | [16] | [20]
inactive: all other assays above

CC(C)CCO
not listed: [10] | [19] | [20]
inactive: all other assays above

C1CCN2C[C@@H]3C[C@@H](CN4CCCC[C@@H]34)[C@H]2C1
not listed: [3]
inactive: all other assays above

O=S(=O)(O)c1cc(O)ccc1O
not listed: [18] | [19] | [20]
inactive: all other assays above

COc1cc([N+](=O)[O-])ccc1N
active: [14] 24.3 µM
not listed: [1] | [16] | [17] | [20]
inactive: all other assays above

CCNC(=O)NCCCOc1cccc(CN2CCCCC2)c1
not listed: [16] | [19] | [20]
inactive: all other assays above

CC(C)CCCCCCOC(=O)C1CCCCC1C(=O)OCCCCCCC(C)C (stereo not given)
not listed: [10] | [18] | [19] | [20]
inactive: all other assays above
